PubChem BioAssay (EPA / NIEHS)
Inconclusive results are not listed. Activity calls are given as the source filed them. The calls were made as follows: active = hit-call score of the fitted dose curve at least 0.9, where 1 is the maximum; inconclusive = response in the unintended direction; inactive = score below 0.9.

Each compound was assayed against Glycogen synthase kinase-3 beta (Homo sapiens) (UniProt P49841) (assay: NVS_ENZ_hGSK3b: NovaScreen (NVS) Enzymatic Assay for human Glycogen Synthase Kinase-3 beta (GSK3b) (AID 2283165)).
Outline: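 Recombinant enzyme with specific fluorescent substrate, 1 h, product separated by electrophoretic mobility shift. Primary duplicate screen at 25 uM; actives (e.g. 30% inhibition) followed in singleton concentration-response to 50 uM. Signal loss fitted versus DMSO.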

Glycogen synthase kinase-3 beta (Homo sapiens), sequence (P49841 whole entry, looked up): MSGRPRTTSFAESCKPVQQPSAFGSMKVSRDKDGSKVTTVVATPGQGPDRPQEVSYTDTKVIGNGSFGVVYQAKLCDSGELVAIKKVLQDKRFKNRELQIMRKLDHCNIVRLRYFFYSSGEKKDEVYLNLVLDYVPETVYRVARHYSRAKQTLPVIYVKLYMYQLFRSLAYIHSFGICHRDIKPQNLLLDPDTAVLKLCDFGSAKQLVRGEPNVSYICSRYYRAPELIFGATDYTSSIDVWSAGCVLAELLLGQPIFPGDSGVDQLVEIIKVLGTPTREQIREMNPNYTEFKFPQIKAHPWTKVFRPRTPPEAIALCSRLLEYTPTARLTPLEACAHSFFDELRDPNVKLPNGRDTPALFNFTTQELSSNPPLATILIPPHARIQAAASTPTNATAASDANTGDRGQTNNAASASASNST

outcome, inactive:
Nc1nc(=S)c2[nH]cnc2[nH]1, O=C(Oc1ccccc1)c1cccc(C(=O)Oc2ccccc2)c1, O=C1OC(c2ccc(O)cc2)(c2ccc(O)cc2)c2ccccc21, O=C(O)CN(CC(=O)O)CC(=O)O, CCCC(=O)O, CC(C)c1cccc(C(C)C)c1NC(=O)NS(=O)(=O)c1cc(C(C)(C)O)co1, NC1CCCCC1, c1ccc2occc2c1, C=CCc1ccc(OC)c(OC)c1, COC(=O)CCCC(=O)OC, CC1(C)C(=O)NC(=O)N1CO, Oc1ccc(O)cc1, Cc1occc(=O)c1O, C/C=C/c1ccc(OC)cc1, CCOCCOCCO, O=NO, S=c1[nH]c2ccccc2s1

The compounds below were run against human Janus Kinase 2 (Jak2), JAK2 (gene 3717) (UniProt O60674) (assay: NVS_ENZ_hJak2: NovaScreen (NVS) Enzymatic Assay for human Janus Kinase 2 (Jak2) (AID 2283169)).
Outline: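 Cell-free recombinant human JAK2 enzyme activity assay, fluorescence/electrophoretic mobility shift read 1 h after dosing. Screened in duplicate at 25 uM, then concentration-response up to 50 uM; activity as signal loss relative to DMSO.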

human Janus Kinase 2 (Jak2), JAK2 (gene 3717), sequence (O60674 whole entry, looked up): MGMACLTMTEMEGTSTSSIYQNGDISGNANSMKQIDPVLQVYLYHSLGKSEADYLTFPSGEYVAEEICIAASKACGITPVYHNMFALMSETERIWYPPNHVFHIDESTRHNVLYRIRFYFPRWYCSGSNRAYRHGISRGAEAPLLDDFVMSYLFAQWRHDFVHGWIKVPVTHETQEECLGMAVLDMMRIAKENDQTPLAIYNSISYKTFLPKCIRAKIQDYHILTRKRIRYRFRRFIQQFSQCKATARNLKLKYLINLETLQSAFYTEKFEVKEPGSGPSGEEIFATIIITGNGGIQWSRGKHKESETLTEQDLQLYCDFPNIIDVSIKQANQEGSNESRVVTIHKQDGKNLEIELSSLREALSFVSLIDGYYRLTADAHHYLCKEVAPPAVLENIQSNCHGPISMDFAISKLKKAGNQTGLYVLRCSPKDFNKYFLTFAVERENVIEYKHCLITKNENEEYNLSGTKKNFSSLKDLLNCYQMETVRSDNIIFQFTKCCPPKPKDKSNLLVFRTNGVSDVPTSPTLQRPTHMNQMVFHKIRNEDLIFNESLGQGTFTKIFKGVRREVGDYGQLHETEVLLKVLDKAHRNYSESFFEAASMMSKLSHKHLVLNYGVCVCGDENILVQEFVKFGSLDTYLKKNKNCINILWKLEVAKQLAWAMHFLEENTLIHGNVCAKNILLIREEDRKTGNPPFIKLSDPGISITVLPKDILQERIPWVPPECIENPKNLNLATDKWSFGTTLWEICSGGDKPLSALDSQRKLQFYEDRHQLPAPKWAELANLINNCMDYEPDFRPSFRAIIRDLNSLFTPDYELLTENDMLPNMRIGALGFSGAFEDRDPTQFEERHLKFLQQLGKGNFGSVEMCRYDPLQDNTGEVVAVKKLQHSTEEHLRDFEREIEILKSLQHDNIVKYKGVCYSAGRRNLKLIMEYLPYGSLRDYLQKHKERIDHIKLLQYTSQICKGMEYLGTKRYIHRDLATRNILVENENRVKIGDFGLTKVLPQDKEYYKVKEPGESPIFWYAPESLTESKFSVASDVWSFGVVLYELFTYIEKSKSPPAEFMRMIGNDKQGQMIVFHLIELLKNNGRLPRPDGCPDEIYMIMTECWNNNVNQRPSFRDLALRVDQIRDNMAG

outcome, inactive:
CC(C)NCC(O)c1ccc(O)c(O)c1 (stereo not drawn), O=C(Oc1ccccc1)c1cccc(C(=O)Oc2ccccc2)c1, O=C1NC(=O)C(c2ccccc2)(c2ccccc2)N1, O=C(O)CC(O)(CC(=O)O)C(=O)O, CC(C)COC(=O)CCCCC(=O)OCC(C)C, CCCCCCCCCCCCCCCCO
